Hit rate of the full screen: of about 5,500 compounds, about 2,000 (36%) were called active. Inconclusive results (about 18%) are left out. Cut-off read from the data, not from the text of the source: active = normalized growth mostly below about 0.91 (no sharp cut-off); inconclusive = no clear call, values can overlap the other calls; inactive = mostly above about 0.92. The list shows a part of the results.
Assay: chemical genetic growth profiling, strain panel (AID 1159580);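 note: tested at 20 µM; growth read once vehicle control cultures reached saturation at 30 °C; 1 = growth at the plate median or of vehicle wells; lower values mean less growth of the strain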
Settings: growth OD

Measured: normalized growth

Cc1occc(=O)c1O
inactive: S. cerevisiae deletion strains, locus YKL009W, strain mrt4, active compounds read low 1.01 | S. cerevisiae deletion strains, locus YKL068W, active compounds read low 1 | S. cerevisiae deletion strains, locus YKL085W, strain MDH1 (second series), active compounds read low 1 | S. cerevisiae deletion strains, locus YKL085W, strain MDH1, active compounds read low 1 | S. cerevisiae deletion strains, locus YKL160W, strain elf1, active compounds read low 0.962 | S. cerevisiae deletion strains, locus YKR001C, strain vps1, active compounds read low 1.03 | S. cerevisiae deletion strains, locus YKR026C, strain gcn3, active compounds read low 0.97 | S. cerevisiae deletion strains, locus YKR091W, strain srl3, active compounds read low 0.962 | S. cerevisiae deletion strains, locus YLL001W, strain dnm1, active compounds read low 0.96 | S. cerevisiae deletion strains, locus YLL026W, active compounds read low 0.961 | S. cerevisiae deletion strains, locus YLL041C, strain sdh2, active compounds read low 0.977 | S. cerevisiae deletion strains, locus YLR027C, strain aat2, active compounds read low 0.97 | S. cerevisiae deletion strains, locus YLR039C, strain RIC1, active compounds read low 1.01 | S. cerevisiae deletion strains, locus YLR058C, strain SHM2, active compounds read low 1.01 | S. cerevisiae deletion strains, locus YLR102C, strain apc9, active compounds read low 1.01 | S. cerevisiae deletion strains, locus YLR113W, strain HOG1, active compounds read low 1.03 | S. cerevisiae deletion strains, locus YLR221C, strain rsa3, active compounds read low 0.96 | S. cerevisiae deletion strains, locus YLR258W, strain gsy2, active compounds read low 0.973 | S. cerevisiae deletion strains, locus YLR262C, strain YPT6 (second series), active compounds read low 0.964 | S. cerevisiae deletion strains, locus YLR262C, strain YPT6, active compounds read low 1.01 | S. cerevisiae deletion strains, locus YLR268W, strain sec22, active compounds read low 1.01 | S. cerevisiae deletion strains, locus YLR320W, strain mms22, active compounds read low 0.95 | S. cerevisiae deletion strains, locus YLR330W, strain CHS5, active compounds read low 0.999 | S. cerevisiae deletion strains, locus YLR342W, strain FKS1 (second series), active compounds read low 1 | S. cerevisiae deletion strains, locus YLR342W, strain FKS1, active compounds read low 0.974 | S. cerevisiae deletion strains, locus YLR357W, strain rsc2, active compounds read low 0.941 | S. cerevisiae deletion strains, locus YLR370C, strain arc18, active compounds read low 0.98 | S. cerevisiae deletion strains, locus YLR371W, strain rom2, active compounds read low 1.02 | S. cerevisiae deletion strains, locus YLR384C, strain iki3, active compounds read low 0.969 | S. cerevisiae deletion strains, locus YLR418C, strain cdc73, active compounds read low 1.03 | S. cerevisiae deletion strains, locus YML016C, strain PPZ1, active compounds read low 1 | S. cerevisiae deletion strains, locus YML032C, strain rad52, active compounds read low 1.01 | S. cerevisiae deletion strains, locus YML120C, strain ndi1, active compounds read low 0.95 | S. cerevisiae deletion strains, locus YML124C, strain tub3, active compounds read low 1.01 | S. cerevisiae deletion strains, locus YMR058W, strain fet3, active compounds read low 0.971 | S. cerevisiae deletion strains, locus YMR078C, strain ctf18, active compounds read low 1.01 | S. cerevisiae deletion strains, locus YMR125W, strain sto1, active compounds read low 0.935 | S. cerevisiae deletion strains, locus YMR129W, active compounds read low 0.972 | S. cerevisiae deletion strains, locus YMR205C, strain PFK2, active compounds read low 0.948 | S. cerevisiae deletion strains, locus YMR223W, strain ubp8, active compounds read low 0.998 | S. cerevisiae deletion strains, locus YMR231W, strain pep5, active compounds read low 0.976 | S. cerevisiae deletion strains, locus YMR307W, strain GAS1, active compounds read low 0.968 | S. cerevisiae deletion strains, locus YNL067W, strain RPL9B, active compounds read low 1 | S. cerevisiae deletion strains, locus YNL071W, strain lat1, active compounds read low 0.979 | S. cerevisiae deletion strains, locus YNL128W, strain TEP1, active compounds read low 1.03 | S. cerevisiae deletion strains, locus YNL183C, strain NPR1, active compounds read low 0.97 | S. cerevisiae deletion strains, locus YNL209W, strain ssb2, active compounds read low 0.971 | S. cerevisiae deletion strains, locus YNL233W, strain BNI4, active compounds read low 1.01 | S. cerevisiae deletion strains, locus YNL248C, strain rpa49, active compounds read low 0.975 | S. cerevisiae deletion strains, locus YNL250W, strain rad50, active compounds read low 1 | S. cerevisiae deletion strains, locus YNL271C, strain bni1, active compounds read low 1.02 | S. cerevisiae deletion strains, locus YNL298W, strain CLA4, active compounds read low 1.05 | S. cerevisiae deletion strains, locus YNL307C, strain MCK1, active compounds read low 1.02 | S. cerevisiae deletion strains, locus YNL322C, strain KRE1 (second series), active compounds read low 0.943 | S. cerevisiae deletion strains, locus YNL322C, strain KRE1, active compounds read low 1 | S. cerevisiae deletion strains, locus YNR049C, strain mso1, active compounds read low 0.958 | S. cerevisiae deletion strains, locus YNR052C, strain pop2, active compounds read low 1.01 | S. cerevisiae deletion strains, locus YOL012C, strain htz1 1.37 | S. cerevisiae deletion strains, locus YOL147C, strain pex11, active compounds read low 1.01 | S. cerevisiae deletion strains, locus YOR001W, strain rrp6, active compounds read low 0.983 | S. cerevisiae deletion strains, locus YOR061W, strain CKA2, active compounds read low 1.01 | S. cerevisiae deletion strains, locus YOR069W, strain VPS5, active compounds read low 1.01 | S. cerevisiae deletion strains, locus YOR070C, strain gyp1, active compounds read low 0.969 | S. cerevisiae deletion strains, locus YOR080W, strain dia2, active compounds read low 0.961 | S. cerevisiae deletion strains, locus YOR083W, strain WHI5, active compounds read low 0.952 | S. cerevisiae deletion strains, locus YOR106W, strain vam3, active compounds read low 0.942 | S. cerevisiae deletion strains, locus YOR136W, strain idh2, active compounds read low 1.02 | S. cerevisiae deletion strains, locus YOR144C, strain elg1, active compounds read low 1.01 | S. cerevisiae deletion strains, locus YOR184W, strain ser1, active compounds read low 1.03 | S. cerevisiae deletion strains, locus YOR231W, strain MKK1, active compounds read low 1.02 | S. cerevisiae deletion strains, locus YOR265W, strain rbl2, active compounds read low 0.971 | S. cerevisiae deletion strains, locus YOR270C, strain vph1, active compounds read low 0.931 | S. cerevisiae deletion strains, locus YOR290C, strain snf2, active compounds read low 0.916 | S. cerevisiae deletion strains, locus YOR316C, strain cot1, active compounds read low 1.01 | S. cerevisiae deletion strains, locus YPL051W, strain arl3, active compounds read low 0.973 | S. cerevisiae deletion strains, locus YPL055C, strain LGE1, active compounds read low 1.01 | S. cerevisiae deletion strains, locus YPL078C, strain atp4, active compounds read low 0.968 | S. cerevisiae deletion strains, locus YPL106C, strain sse1, active compounds read low 0.924 | S. cerevisiae deletion strains, locus YPL240C, strain hsp82, active compounds read low 0.983 | S. cerevisiae deletion strains, locus YPL241C, strain CIN2, active compounds read low 1 | S. cerevisiae deletion strains, locus YPL256C, strain CLN2, active compounds read low 1.01 | S. cerevisiae deletion strains, locus YPR119W, strain clb2, active compounds read low 1 | S. cerevisiae deletion strains, locus YPR141C, strain kar3, active compounds read low 1 | S. cerevisiae deletion strains, locus YPR163C, strain tif3, active compounds read low 1 | S. cerevisiae deletion strains, locus YPR167C, strain met16, active compounds read low 1.01 | S. cerevisiae deletion strains, strain wtn01, active compounds read low 0.993 | S. cerevisiae strains, strain wild type, active compounds read low 1

Reference: PubChem BioAssay AID1159580 (chemical genetic matrix, 2015)
